Reference: PubChem BioAssay

These compounds were tested against Voltage-gated potassium channel subunit beta-2 (Rattus norvegicus) (UniProt P62483) (assay: KvBeta positive modulators, primary screen, biochemical, NADPH fluorescence (AID 623;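 active = NADPH fluorescence slope more negative than the mean of all samples by about 3 SD, 99.7% confidence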;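 also: fluorescence intensity change per second fitted from 20 to 320 s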)). Conditions: Recombinant KvBeta, NADPH fluorescence decrease slope, 10 min; at 10 µM; hits give low values.
Chain of Voltage-gated potassium channel subunit beta-2 (Rattus norvegicus) (P62483 whole entry, looked up): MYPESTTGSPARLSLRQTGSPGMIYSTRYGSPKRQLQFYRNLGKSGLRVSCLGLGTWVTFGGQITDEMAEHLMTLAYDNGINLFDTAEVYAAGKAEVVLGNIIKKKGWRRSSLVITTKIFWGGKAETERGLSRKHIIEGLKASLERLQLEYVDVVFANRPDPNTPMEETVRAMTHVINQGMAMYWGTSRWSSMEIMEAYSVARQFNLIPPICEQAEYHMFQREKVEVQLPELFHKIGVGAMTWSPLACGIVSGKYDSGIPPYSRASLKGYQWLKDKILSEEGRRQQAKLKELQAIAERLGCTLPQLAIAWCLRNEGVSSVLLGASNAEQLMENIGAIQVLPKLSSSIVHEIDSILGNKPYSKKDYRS

NADPH fluorescence slope, inactive:
COc1ccc(-c2nc3c(c(SCC(=O)N4CCOCC4)n2)COC(C)(C)C3)cc1 1.1e-05, CCN(CC)C(=O)c1ccc(CS(=O)(=O)c2ccc(OC)cc2)o1 -3e-05, CC(C)CCNC(=O)NC(=O)COc1ccccc1C#N -8.5e-06, CCOC(=O)N1CCN(S(=O)(=O)c2ccc(F)c(C(=O)Nc3cc(C)cc(C)c3)c2)CC1 -1.2e-05, Cc1nnc(SCC(=O)Nc2c(Cl)cccc2Cl)[nH]c1=O -4.3e-05, CCCCN(CCCC)CCn1cnc2c([nH]c3ccc(OC)cc32)c1=O -1.1e-05, CC(=O)c1ccc(OCC(O)CN2CC(C)OC(C)C2)cc1 (stereo not given) 9.2e-06, CCOc1ccc(-c2nc(C#N)c(NCc3ccc4c(c3)OCO4)o2)cc1 -4.4e-05, Cc1cc(N=Cc2cc(Br)ccc2O)no1 -3.4e-05, CCCCN1C(=O)C2C(C(=O)Nc3cccc(OC)c3)C3C=CC2(O3)C1C(=O)NC1CCCCC1C (stereo not given) -2.7e-05, CN(C)S(=O)(=O)c1ccc2c(c1)c(=O)c(C(=O)NCCCN1CCCCCC1)cn2C -3.3e-05, COc1ccc(C(=O)N2CCN(c3nc4cc(C)ccc4cc3C#N)CC2)c(OC)c1 -2.2e-05, COc1cc(C(=O)OC(C)CN2CCCC2)cc(OC)c1OC (stereo not given) -5.1e-05, Cc1ccnc2c(N3C(=O)C4C5C=CC(C5)C4(C)C3=O)cccc12 (stereo not given) -1.1e-05, COc1ccc(OC)c(NC(=O)CSc2nnc(Cc3cccn3C)n2-c2ccc(F)cc2)c1 1.6e-05, COc1ccc(C2=NO[C@@H]3C(=O)N(c4cccc(C)c4C)C(=O)[C@H]23)cc1OC -4.9e-05, CN(C)c1nc(SCCOC(=O)c2ccccc2)nc(N(C)C)n1 2.1e-06, CCN(CC)c1ccc(-c2c(C#N)c(N)nc(OC)c2C#N)cc1 5.4e-06, COc1ccc(CN(CC(=O)NCC2CCCO2)C(=O)CNS(=O)(=O)c2ccc(C)cc2)cc1 (stereo not given) -3.8e-05, COC(=O)c1sccc1NC(=O)c1csc(C)c1 -0.000107, Cc1ccc(C(=O)CC2(O)C(=O)N(C)c3ccc(Br)cc32)c(C)c1 (stereo not given) -5.1e-05, CC(=O)Nc1c(-c2ccc(F)cc2)nc2ccccn12 9e-06, CCCc1cc(=O)[nH]c(/N=C(\N)Nc2ccccc2)n1 -2.5e-05, O=C(CN1CCCC1)Nc1ccc(NC(=O)Nc2ccccc2)cc1 7.1e-05, Cc1ccc(CN2C(=O)CCC2C(=O)NC2CCCC2)cc1 (stereo not given) -3.4e-05, CSCSC1=C(C#N)C(c2ccc(Cl)cc2)C(C(C)=O)=C(C)N1 (stereo not given) -0.00017, COc1ccc(OC)c(S(=O)(=O)N2c3ccccc3CC2C)c1 (stereo not given) 2.6e-06, CC(=O)Nc1ccc(OCC(O)Cn2nc(C)nc2C)cc1 (stereo not given) -1.1e-05, CC(C)C1C2=C(CC(C)(C)CC2=O)ON1c1ccccc1 (stereo not given) -4.4e-05, O=C(CN1C(=O)C2C3C=CC(C3)C2C1=O)NCc1ccc2c(c1)OCO2 (stereo not given) 1.2e-05, COc1ccc(C(=O)Nc2ccc(S(=O)(=O)Nc3onc(C)c3C)cc2)cc1 -5.4e-05, Cc1nnc(SCc2ccccc2)n1N -4.1e-05, O=C(c1ncn[nH]1)N1CCN(c2nc(-c3ccccc3)cs2)CC1 -4.6e-06, Cc1cc(C)nc(SC2=CS(=O)(=O)c3ccccc32)n1 3.3e-05, CC(=O)OC1c2ccccc2C(=O)N1c1ccccc1C (stereo not given) -1.7e-05, CCCCn1c(=O)[nH]c(=O)c2c1nc(COc1ccc(C#N)cc1)n2CCC 6.8e-06, Cc1ccccc1CSc1nnc(C)c(=O)[nH]1 1.6e-05, Cc1nc2cc(C(=O)O)ccc2n1-c1ccc(F)cc1F -4.1e-05, CC(C)[C@H](NC(=O)NC1CCCC1)C(=O)O 2e-05, Cc1ccccc1N1OC2C(=O)N(c3ccc(F)cc3)C(=O)C2C1c1ccccn1 (stereo not given) -1.4e-05

What follows are compounds tested against Alpha-2C adrenergic receptor (Homo sapiens) (UniProt P18825) (assay: modulators of alpha2C/GIRK thallium flux, primary screen, cell-based, HEK293 alpha2C/GIRK1/2 (AID 624;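 also: slope of fluorescence ratio to pre-addition baseline per second over 15 to 24 s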)). Conditions: thallium flux BTC fluorescence, at 10 µM, actives lie on both sides.
Chain of Alpha-2C adrenergic receptor (Homo sapiens) (P18825 whole entry, looked up): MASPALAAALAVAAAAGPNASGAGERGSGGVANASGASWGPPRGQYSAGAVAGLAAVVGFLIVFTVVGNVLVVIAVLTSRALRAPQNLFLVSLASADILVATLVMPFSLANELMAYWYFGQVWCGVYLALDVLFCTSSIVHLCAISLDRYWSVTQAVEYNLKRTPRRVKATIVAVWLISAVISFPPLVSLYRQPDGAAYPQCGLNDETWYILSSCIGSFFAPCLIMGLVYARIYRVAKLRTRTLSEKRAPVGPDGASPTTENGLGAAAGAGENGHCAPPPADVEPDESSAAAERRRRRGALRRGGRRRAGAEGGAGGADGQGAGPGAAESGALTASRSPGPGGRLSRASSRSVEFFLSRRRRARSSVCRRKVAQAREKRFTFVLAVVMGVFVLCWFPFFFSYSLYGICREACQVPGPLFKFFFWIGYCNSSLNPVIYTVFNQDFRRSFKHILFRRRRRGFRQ

slope, inactive:
COc1ccc(-c2nc3c(c(SCC(=O)N4CCOCC4)n2)COC(C)(C)C3)cc1 0.00848, CCN(CC)C(=O)c1ccc(CS(=O)(=O)c2ccc(OC)cc2)o1 0.00698, CC(C)CCNC(=O)NC(=O)COc1ccccc1C#N 0.00627, CCOC(=O)N1CCN(S(=O)(=O)c2ccc(F)c(C(=O)Nc3cc(C)cc(C)c3)c2)CC1 0.00302, Cc1nnc(SCC(=O)Nc2c(Cl)cccc2Cl)[nH]c1=O 0.00796, CCCCN(CCCC)CCn1cnc2c([nH]c3ccc(OC)cc32)c1=O 0.00685, CC(=O)c1ccc(OCC(O)CN2CC(C)OC(C)C2)cc1 (stereo not given) 0.00724, CCOc1ccc(-c2nc(C#N)c(NCc3ccc4c(c3)OCO4)o2)cc1 0.00619, Cc1cc(N=Cc2cc(Br)ccc2O)no1 0.00663, CCCCN1C(=O)C2C(C(=O)Nc3cccc(OC)c3)C3C=CC2(O3)C1C(=O)NC1CCCCC1C (stereo not given) 0.00569, CN(C)S(=O)(=O)c1ccc2c(c1)c(=O)c(C(=O)NCCCN1CCCCCC1)cn2C 0.00602, COc1ccc(C(=O)N2CCN(c3nc4cc(C)ccc4cc3C#N)CC2)c(OC)c1 0.00559, COc1cc(C(=O)OC(C)CN2CCCC2)cc(OC)c1OC (stereo not given) 0.00369, Cc1ccnc2c(N3C(=O)C4C5C=CC(C5)C4(C)C3=O)cccc12 (stereo not given) 0.00676, COc1ccc(OC)c(NC(=O)CSc2nnc(Cc3cccn3C)n2-c2ccc(F)cc2)c1 0.00527, COc1ccc(C2=NO[C@@H]3C(=O)N(c4cccc(C)c4C)C(=O)[C@H]23)cc1OC 0.00915, CN(C)c1nc(SCCOC(=O)c2ccccc2)nc(N(C)C)n1 0.00433, CCN(CC)c1ccc(-c2c(C#N)c(N)nc(OC)c2C#N)cc1 0.00577, COc1ccc(CN(CC(=O)NCC2CCCO2)C(=O)CNS(=O)(=O)c2ccc(C)cc2)cc1 (stereo not given) 0.00362, COC(=O)c1sccc1NC(=O)c1csc(C)c1 0.00657, Cc1ccc(C(=O)CC2(O)C(=O)N(C)c3ccc(Br)cc32)c(C)c1 (stereo not given) 0.0058, CC(=O)Nc1c(-c2ccc(F)cc2)nc2ccccn12 0.00637, CCCc1cc(=O)[nH]c(/N=C(\N)Nc2ccccc2)n1 0.0048, O=C(CN1CCCC1)Nc1ccc(NC(=O)Nc2ccccc2)cc1 0.00831, Cc1ccc(CN2C(=O)CCC2C(=O)NC2CCCC2)cc1 (stereo not given) 0.00496, CSCSC1=C(C#N)C(c2ccc(Cl)cc2)C(C(C)=O)=C(C)N1 (stereo not given) 0.00657, COc1ccc(OC)c(S(=O)(=O)N2c3ccccc3CC2C)c1 (stereo not given) 0.00606, CC(=O)Nc1ccc(OCC(O)Cn2nc(C)nc2C)cc1 (stereo not given) 0.00761, CC(C)C1C2=C(CC(C)(C)CC2=O)ON1c1ccccc1 (stereo not given) 0.0045, O=C(CN1C(=O)C2C3C=CC(C3)C2C1=O)NCc1ccc2c(c1)OCO2 (stereo not given) 0.00636, COc1ccc(C(=O)Nc2ccc(S(=O)(=O)Nc3onc(C)c3C)cc2)cc1 0.00607, Cc1nnc(SCc2ccccc2)n1N 0.00525, O=C(c1ncn[nH]1)N1CCN(c2nc(-c3ccccc3)cs2)CC1 0.00549, Cc1cc(C)nc(SC2=CS(=O)(=O)c3ccccc32)n1 0.00592, CC(=O)OC1c2ccccc2C(=O)N1c1ccccc1C (stereo not given) 0.00543, CCCCn1c(=O)[nH]c(=O)c2c1nc(COc1ccc(C#N)cc1)n2CCC 0.00653, Cc1ccccc1CSc1nnc(C)c(=O)[nH]1 0.00756, Cc1nc2cc(C(=O)O)ccc2n1-c1ccc(F)cc1F 0.00687, CC(C)[C@H](NC(=O)NC1CCCC1)C(=O)O 0.0056, Cc1ccccc1N1OC2C(=O)N(c3ccc(F)cc3)C(=O)C2C1c1ccccn1 (stereo not given) 0.00636
